The nature of test [1]: optical density shifts of acrAB sulA E. coli – strain DRC41, OD650, 48 h, E. coli filamentation inducer project, primary screen (AID 1152).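 Further: E. coli MC1000 strain DRC41 lacking acrAB efflux pump and sulA.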 Particulars: higher = more signal, called active from +8 up or from −8 down.
The nature of test [2]: probe aLefty1 binding on compound microarray – biochemical, small-molecule microarray, 635/667 nm fluorescence, primary screen (AID 1153).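 Further: score merges spot fluorescence with signal-to-noise ratio from the scanned slide images.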 Conditions: higher = more signal.
A short description of test [3]: plasmodial surface anion channel blockers, osmotic lysis – cell-based, P. falciparum Indochina, OD700, 1 h, primary screen (AID 1154). Particulars: P. falciparum Indochina infected RBC osmotic lysis, higher = more signal, called active from +8 up or from −8 down.
Test [4] is described as follows: plasmodial surface anion channel blockers, osmotic lysis – cell-based, P. falciparum Indochina, OD700, 2 h, primary screen (AID 1155).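 Further: lysis reports solute entry through the parasite surface anion channel PSAC.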 Conditions: P. falciparum Indochina infected erythrocytes, higher = more signal, called active from +8 up or from −8 down.
A short description of test [5]: changes in parasitized red cell lysis, either direction – P. falciparum Indochina, OD700, 3 h, PSAC antagonist project, primary screen (AID 1156). Particulars: P. falciparum-infected erythrocytes, osmotic lysis, higher = more signal, called active from +8 up or from −8 down.
Test [6] can be described thus: plasmodial surface anion channel blockers, osmotic lysis – cell-based, P. falciparum Indochina, OD700, 18 h, primary screen (AID 1157). Particulars: P. falciparum Indochina infected erythrocytes, osmotic lysis OD700, 18 h; higher = more signal, called active from +8 up or from −8 down.
Test [7] is described as follows: S6 kinase pathway phospho-S6 level changes – cell-based, A549, cytoblot, luminescence, serum-stimulated, primary screen (AID 1158).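 Further: serum-stimulated A549 lung adenocarcinoma cells; signal is phosphorylated S6 detected by cytoblot immunostaining with HRP secondary.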 Conditions: 5 h, higher = more signal.
The target of test [8] is NADPH oxidase 2 (Homo sapiens) (UniProt P04839). In words: compounds shifting NOX2 Amplex Red fluorescence – cell-based, HEK293-NOX2, PMA-stimulated, NOX inhibitor project, primary screen (AID 1159). Further: test concentration not given here. Conditions: 45 min, higher = more signal, called active from +8 up or from −8 down.
In test [9] the target is NADPH oxidase 4 (Homo sapiens) (UniProt Q9NPH5). In words: compounds shifting NOX4 Amplex Red fluorescence – cell-based, HEK293-NOX4, tetracycline-induced, NOX inhibitor project, primary screen (AID 1160). Conditions: HEK293-NOX4, Amplex Red H2O2 fluorescence, 45 min; higher = more signal, called active from +8 up or from −8 down.
Test [10] has as its target NADPH oxidase 5 (Homo sapiens) (UniProt Q96PH1). In words: compounds shifting NOX5 Amplex Red fluorescence – cell-based, HEK293-NOX5, NOX inhibitor project, primary screen (AID 1161). Conditions: HEK293-NOX5, ionomycin, 45 min, higher = more signal.
The nature of test [11]: compound effects on lung adenocarcinoma cell viability – A549, calcein-AM fluorescence, 48 h, basal, profiling panel (AID 1162). Further: test concentration not given here. Particulars: higher = more signal.
A short description of test [12]: compound effects on differentiated 3T3-L1 adipocyte viability – cell-based, 3T3-L1 adipocytes, calcein-AM fluorescence, 48 h, basal, profiling panel (AID 1163). Further: test concentration not given here. Particulars: 3T3-L1 adipocytes viability, higher = more signal.
Test [13] in a line: compound effects on hepatocellular carcinoma cell viability – HepG2, calcein-AM fluorescence, 48 h, basal, profiling panel (AID 1164). Further: test concentration not given here. Conditions: higher = more signal.
The nature of test [14]: compound effects on multiple myeloma cell viability – MM1S, calcein-AM fluorescence, 48 h, basal, profiling panel (AID 1165).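 Further: viability of MM1S multiple myeloma cells under basal unstimulated conditions; test concentration not given here.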 Particulars: higher = more signal.
The nature of test [15]: calcein-AM signal in unstimulated myeloma cells – cell-based, calcein-AM fluorescence, 48 h, PK04 Diversity Set, profiling panel (AID 1166).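 Further: cells grown under basal conditions without added stimulus; test concentration not given here.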 Particulars: RPMI8226 myeloma viability, higher = more signal.
Test [16] in a line: JC-1 mitochondrial signal, unstimulated HepG2 cells – cell-based, JC-1 fluorescence, 24 h, 100 nL compound, profiling panel (AID 1167). Further: test concentration not given here. Particulars: HepG2 mitochondrial potential, higher = more signal.
Test [17] in a line: JC-1 mitochondrial signal, unstimulated adipocytes – cell-based, JC-1 fluorescence, 3T3-L1 adipocytes, 24 h, 100 nL compound, profiling panel (AID 1168). Further: test concentration not given here. Conditions: JC-1 mitochondrial fluorescence, higher = more signal, called active from +8 up or from −8 down.
Test [18] can be described thus: JC-1 mitochondrial signal, unstimulated myeloma cells – cell-based, JC-1 fluorescence, RPMI8226, 24 h, 100 nL compound, profiling panel (AID 1169). Further: test concentration not given here. Conditions: JC-1 mitochondrial potential fluorescence, higher = more signal.
The nature of test [19]: JC-1 mitochondrial signal, unstimulated MM1S myeloma – cell-based, JC-1 fluorescence, 24 h, 100 nL compound, profiling panel (AID 1170). Further: test concentration not given here. Particulars: MM1S mitochondrial potential, higher = more signal.
The nature of test [20]: resazurin metabolic signal in A549 cells – cell-based, resazurin fluorescence, 24 h, PK04 Diversity Set, profiling panel (AID 1171). Further: test concentration not given here. Particulars: A549 viability, higher = more signal, called active from +8 up or from −8 down. In general terms: The colour change of resazurin is a common sign of viable cells or microbes.

Each structure is given as a SMILES string. Calls of active or inactive are those of the source.

Sequence of NADPH oxidase 4 (Homo sapiens) (Q9NPH5 whole entry, looked up): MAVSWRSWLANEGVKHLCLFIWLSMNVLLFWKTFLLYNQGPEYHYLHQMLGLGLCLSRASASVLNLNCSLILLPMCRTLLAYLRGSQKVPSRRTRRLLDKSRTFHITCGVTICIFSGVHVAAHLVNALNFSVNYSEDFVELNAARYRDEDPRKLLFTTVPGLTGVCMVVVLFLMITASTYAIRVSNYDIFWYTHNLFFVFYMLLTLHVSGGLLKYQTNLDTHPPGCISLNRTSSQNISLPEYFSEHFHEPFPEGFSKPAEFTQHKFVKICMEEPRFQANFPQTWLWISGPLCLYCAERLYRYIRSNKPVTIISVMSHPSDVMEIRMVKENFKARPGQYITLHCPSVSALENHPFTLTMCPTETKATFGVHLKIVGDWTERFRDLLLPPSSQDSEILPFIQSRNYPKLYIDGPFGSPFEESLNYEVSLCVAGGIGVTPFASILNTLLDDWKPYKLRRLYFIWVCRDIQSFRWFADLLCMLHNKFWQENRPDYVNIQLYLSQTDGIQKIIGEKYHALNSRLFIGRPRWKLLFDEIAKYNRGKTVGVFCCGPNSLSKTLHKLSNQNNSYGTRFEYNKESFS
Sequence of NADPH oxidase 2 (Homo sapiens) (P04839 whole entry, looked up): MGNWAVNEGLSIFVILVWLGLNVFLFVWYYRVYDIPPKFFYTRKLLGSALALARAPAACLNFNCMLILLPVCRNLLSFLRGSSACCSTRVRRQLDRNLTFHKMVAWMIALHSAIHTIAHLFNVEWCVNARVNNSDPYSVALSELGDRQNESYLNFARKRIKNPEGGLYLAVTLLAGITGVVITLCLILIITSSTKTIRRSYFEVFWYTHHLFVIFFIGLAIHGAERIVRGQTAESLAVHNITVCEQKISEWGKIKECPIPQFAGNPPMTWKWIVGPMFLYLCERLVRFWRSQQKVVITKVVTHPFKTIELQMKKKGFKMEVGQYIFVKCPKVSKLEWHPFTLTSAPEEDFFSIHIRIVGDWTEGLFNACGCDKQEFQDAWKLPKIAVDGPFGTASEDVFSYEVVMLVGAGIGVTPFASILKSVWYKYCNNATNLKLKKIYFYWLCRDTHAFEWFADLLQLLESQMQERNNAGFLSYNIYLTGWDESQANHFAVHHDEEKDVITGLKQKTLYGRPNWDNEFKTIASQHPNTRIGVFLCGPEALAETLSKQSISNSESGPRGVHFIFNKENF
Sequence of NADPH oxidase 5 (Homo sapiens) (Q96PH1 whole entry, looked up): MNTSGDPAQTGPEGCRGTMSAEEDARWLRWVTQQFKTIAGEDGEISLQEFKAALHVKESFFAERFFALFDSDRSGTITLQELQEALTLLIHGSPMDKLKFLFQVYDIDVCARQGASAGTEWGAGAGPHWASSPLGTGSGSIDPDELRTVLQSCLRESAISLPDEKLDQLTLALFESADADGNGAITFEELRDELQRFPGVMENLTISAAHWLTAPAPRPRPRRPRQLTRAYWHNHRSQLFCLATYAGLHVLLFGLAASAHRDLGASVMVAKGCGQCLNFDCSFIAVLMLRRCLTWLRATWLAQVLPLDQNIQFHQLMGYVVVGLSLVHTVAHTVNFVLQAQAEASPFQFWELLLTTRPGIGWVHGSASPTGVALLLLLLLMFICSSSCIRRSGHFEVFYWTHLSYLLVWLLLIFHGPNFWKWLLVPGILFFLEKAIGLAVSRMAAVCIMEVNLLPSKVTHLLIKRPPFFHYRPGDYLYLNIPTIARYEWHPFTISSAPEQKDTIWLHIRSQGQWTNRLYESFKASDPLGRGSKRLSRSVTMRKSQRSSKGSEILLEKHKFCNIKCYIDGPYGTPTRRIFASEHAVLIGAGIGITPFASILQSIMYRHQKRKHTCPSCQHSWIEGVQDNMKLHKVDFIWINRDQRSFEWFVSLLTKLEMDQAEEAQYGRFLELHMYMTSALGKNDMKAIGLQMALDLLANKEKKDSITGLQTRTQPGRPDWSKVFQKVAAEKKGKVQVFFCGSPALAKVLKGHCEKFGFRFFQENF

`CC1CC/C=C\[C@H]2OC34C=CCN(CCN5CCOCC5)C(=O)[C@H]3N(CCCCCCO)C(=O)[C@@H]4C2C(=O)O1` (stereo not given in full): the z-score in [1] is -0.044 (inactive); in test [3], 0.592 (inactive); in test [4], 0.267 (inactive); in [5], 0.215 (inactive); in [6], 0.182 (inactive); in test [7] it was -0.375. Also, the z-score in [8] is 0.726 (inactive); in [9] it was -0.0532 (inactive); in test [10], 1.96; in test [11], 0.919; in test [12] it was 0.24; in test [13] it was 1.1. Further, the z-score in [14] was 1.42; in [15], -0.575; in test [16], 0.37; in test [17] it was -0.44 (inactive); in [18], -0.0357; in [19] it was 0.606. For the same molecule, the z-score in test [20] is -0.116 (inactive). This molecule came in with a composite z-score in [2] of -0.187.
On to `CN(C)CCCCNC(=O)[C@H]1C[C@H]2C(=O)NCC(=O)N2[C@H]1c1cccc(OCCO)c1`, for which the z-score in [1] is 1.06 (inactive); in test [3], 0.799 (inactive); in [4], 0.33 (inactive); in test [5], -0.0825 (inactive); in test [6], 0.129 (inactive); in test [7], -0.0315. The z-score in [8] was -0.241 (inactive); in [9], 0.382 (inactive); in test [10] it was 1.05; in test [11], 1.11; in [12], -0.237; in [13], -0.13. Further, the z-score was 0.585 in [14]; 0.0875 in test [15]; 0.348 in test [16]; 0.871 (inactive) in [17]; -0.223 in test [18]; -0.348 in [19]. Moreover, the z-score in test [20] is 1.26 (inactive). Also, in test [2], the composite z-score was -0.007.
`N[C@@H](Cc1ccccc1)Cn1cc(C2(O)CCCCC2)nn1`: the z-score in [1] is -1.05 (inactive); in [3], 0.225 (inactive); in test [4] it was -0.304 (inactive); in [5], 0.005 (inactive); in test [6] it was 0.137 (inactive); in test [7], -0.225. Besides, the z-score in test [8] was 0.0811 (inactive); in test [9], 1.51 (inactive); in test [10], 1.19; in test [11] it was -0.359; in test [12], -0.169; in [13], 0.0224. Further, the z-score in test [14] is -0.991; in test [15], -0.775; in [16] it was -0.739; in test [17] it was -0.375 (inactive); in test [18] it was -0.622; in test [19] it was -0.313. Moreover, the z-score in [20] is -0.279 (inactive). Also, in [2], the composite z-score was determined as 0.099.
With `O=C1N(CCS(=O)(=O)c2ccccc2)c2ccccc2[C@@H]2OC(c3ccc(OCCCO)cc3)=N[C@]12CCS(=O)(=O)c1ccccc1`, the z-score is -0.927 (inactive) in test [1]; 28.2 (active) in [3]; 23.7 (active) in test [4]; 1.18 (inactive) in test [5]; 3.96 (inactive) in test [6]; -0.47 in test [7]. For the same molecule, the z-score in test [8] was 0.678 (inactive); in [9], 2.42 (inactive); in [10] it was 2.43; in [11], 0.762; in [12] it was 0.675; in test [13] it was -0.136. For the same molecule, the z-score is -1.68 in test [14]; -0.104 in test [15]; -1.04 in test [16]; 1.48 (inactive) in test [17]; -0.845 in [18]; -0.774 in [19]. Moreover, the z-score in test [20] was 0.967 (inactive). Also, the composite z-score in [2] worked out at 0.677.
Turning to `Cc1ccc(S[C@]2(C(=O)NCCCN(C)C)CC(=O)N(Cc3ccccc3Cl)[C@@H]2c2ccc(CO)cc2I)cc1`, the z-score in test [1] was 1.02 (inactive); in [3], 4.18 (inactive); in test [4] it was 0.987 (inactive); in test [5], 0.524 (inactive); in test [6], 0.498 (inactive); in test [7], -0.344. Also, the z-score was 0.255 (inactive) in [8]; -1.15 (inactive) in test [9]; 1.78 in test [10]; 0.171 in test [11]; 0.908 in test [12]; -0.696 in [13]. Also, the z-score is -2.41 in [14]; -3.15 in test [15]; 1.25 in test [16]; 0.722 (inactive) in [17]; -0.351 in [18]; -0.984 in [19]. Moreover, the z-score in test [20] is 0.515 (inactive). In test [2], this molecule gave a composite z-score of -0.0573.
`COc1ccccc1CN1C(=O)c2ccccc2[C@](Cc2ccccc2I)(C(=O)NCCCN(C)C)[C@@H]1c1ccc(CO)cc1`: the z-score in [1] was -6.9 (inactive); in test [3], 2.8 (inactive); in test [4], -0.551 (inactive); in [5], -5.31 (inactive); in test [6], -0.379 (inactive); in [7], -2.54. For the same molecule, the z-score was -10.2 (active) in test [8]; -4.81 (inactive) in [9]; -4.8 in test [10]; -4.38 in [11]; -0.247 in test [12]; -5.12 in [13]. In addition, the z-score in test [14] was -3.81; in test [15], -4.39; in test [16] it was -3.01; in test [17], 1.29 (inactive); in [18], -1.03; in test [19], -2.23. Further, the z-score in [20] was -7.15 (inactive). Also, in test [2], the composite z-score was -0.275.
With `CCOC(=O)C[C@H]1[C@H](OC(=O)c2cc3ccccc3oc2=O)[C@@H](NC(=O)C2CCCCC2)c2cc(OCCCO)ccc2N1C(=O)Cc1ccc(OC)cc1`, the z-score in test [1] was -0.926 (inactive); in test [3], 2.92 (inactive); in test [4] it was 0.275 (inactive); in test [5] it was 0.722 (inactive); in [6] it was 0.328 (inactive); in [7], 0.0301. For the same molecule, the z-score in [8] is 1.57 (inactive); in test [9] it was 1.01 (inactive); in [10], 1.63; in test [11], -0.266; in [12] it was 0.535; in [13], 0.391. Further, the z-score is 0.254 in test [14]; 0.0583 in test [15]; 0.38 in [16]; -0.229 (inactive) in test [17]; 0.0411 in [18]; 0.185 in test [19]. Further, the z-score in [20] is -0.545 (inactive). Moreover, the composite z-score in test [2] came out at 0.266.
In the case of `O=C(NCC(F)(F)F)[C@@H]1c2ccccc2C(=O)N(CC23CC4CC(CC(C4)C2)C3)[C@H]1c1ccc(CO)cc1`, the z-score in test [1] was 1.17 (inactive); in test [3], 0.75 (inactive); in test [4], -0.399 (inactive); in test [5] it was -0.2 (inactive); in test [6], -0.264 (inactive); in test [7], 3.83. The z-score was 0.49 (inactive) in test [8]; -0.0154 (inactive) in test [9]; 0.19 in test [10]; 1.5 in test [11]; 1.27 in test [12]; 2.14 in test [13]. Moreover, the z-score in test [14] was -0.347; in [15] it was 0.777; in [16], 1.08; in [17], -0.154 (inactive); in [18], 0.417; in test [19], -0.457. The z-score in test [20] was 0.637 (inactive). The molecule further came in with a composite z-score in test [2] of 0.0585.
With `COC(=O)[C@@]1(Cc2ccccc2)[C@@H]2[C@@H](CC(=O)[C@H]2CC(=O)C(=O)N(C)C)CN1C(=O)c1ccccc1`, the z-score in [1] is -0.655 (inactive); in test [3], 2.19 (inactive); in test [4], 0.543 (inactive); in [5], 0.0132 (inactive); in test [6], 0.738 (inactive); in test [7], -0.268. The z-score in test [8] was 0.984 (inactive); in [9], 0.766 (inactive); in test [10] it was -0.461; in [11] it was 0.258; in [12], -0.103; in test [13] it was 0.0925. In addition, the z-score in test [14] was -0.822; in [15], 0.397; in test [16] it was 1.23; in test [17], -0.239 (inactive); in test [18], 0.209; in test [19], -1.31. Moreover, the z-score in test [20] was -0.658 (inactive). Further, the composite z-score in test [2] was 0.0811.

The values are drawn from PubChem BioAssay.
